compound: COc1cccc(CN(C)C(=O)CCl)c1; experiment: log2 ratio of Biotin-Ahx-Ub-VS probe labelling (compound/DMSO); higher = less target engagement, active = hit call of the paper (q ≤ 0.05, log2 ratio ≤ -1); conditions: compound concentration: 50uM; treatment time: 3 h
Experimental: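 Round 2 competitive ABPP in HEK293T lysate. Compounds were tested at 50 and 200 µM for 3 h, followed by Biotin-Ahx-Ub-VS enrichment and diaPASEF LC-MS/MS. Values are the average log2 ratio (compound/DMSO) from an unpaired t-test (n=3 treated, n=26 DMSO).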

UniProt O94966, sequence (O94966 whole entry): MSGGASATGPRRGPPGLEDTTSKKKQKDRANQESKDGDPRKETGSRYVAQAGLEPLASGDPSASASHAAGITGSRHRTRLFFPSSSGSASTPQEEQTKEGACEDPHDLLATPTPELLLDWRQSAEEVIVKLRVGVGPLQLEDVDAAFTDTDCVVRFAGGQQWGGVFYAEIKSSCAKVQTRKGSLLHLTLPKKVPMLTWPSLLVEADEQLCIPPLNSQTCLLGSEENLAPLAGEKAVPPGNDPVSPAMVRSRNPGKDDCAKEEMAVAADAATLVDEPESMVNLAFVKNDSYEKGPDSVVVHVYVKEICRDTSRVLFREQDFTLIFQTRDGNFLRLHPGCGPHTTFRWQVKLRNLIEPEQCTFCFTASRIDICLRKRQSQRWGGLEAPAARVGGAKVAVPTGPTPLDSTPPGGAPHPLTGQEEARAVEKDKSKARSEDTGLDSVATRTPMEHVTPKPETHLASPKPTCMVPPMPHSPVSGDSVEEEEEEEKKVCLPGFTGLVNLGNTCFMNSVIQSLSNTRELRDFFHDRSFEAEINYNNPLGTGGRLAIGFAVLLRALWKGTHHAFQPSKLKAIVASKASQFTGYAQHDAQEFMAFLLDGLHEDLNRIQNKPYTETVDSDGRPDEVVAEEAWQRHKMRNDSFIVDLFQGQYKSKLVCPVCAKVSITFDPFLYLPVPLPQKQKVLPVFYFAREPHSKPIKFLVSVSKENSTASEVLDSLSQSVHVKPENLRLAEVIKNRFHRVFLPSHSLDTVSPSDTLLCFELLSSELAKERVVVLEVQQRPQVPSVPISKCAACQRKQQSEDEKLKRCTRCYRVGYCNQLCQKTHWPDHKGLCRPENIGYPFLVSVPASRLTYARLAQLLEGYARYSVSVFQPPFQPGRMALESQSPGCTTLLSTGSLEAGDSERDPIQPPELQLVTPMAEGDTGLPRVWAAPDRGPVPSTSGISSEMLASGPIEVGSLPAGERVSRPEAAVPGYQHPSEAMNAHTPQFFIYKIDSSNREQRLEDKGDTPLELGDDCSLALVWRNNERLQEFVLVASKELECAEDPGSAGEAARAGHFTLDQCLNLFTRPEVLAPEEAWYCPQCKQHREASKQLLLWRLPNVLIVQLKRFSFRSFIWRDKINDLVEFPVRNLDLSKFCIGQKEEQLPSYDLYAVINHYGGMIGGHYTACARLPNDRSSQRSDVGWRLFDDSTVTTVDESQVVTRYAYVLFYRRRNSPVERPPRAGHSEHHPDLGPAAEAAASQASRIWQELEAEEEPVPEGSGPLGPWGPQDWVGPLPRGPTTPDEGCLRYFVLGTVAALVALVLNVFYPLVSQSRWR
UniProt P51665, sequence (P51665 whole entry): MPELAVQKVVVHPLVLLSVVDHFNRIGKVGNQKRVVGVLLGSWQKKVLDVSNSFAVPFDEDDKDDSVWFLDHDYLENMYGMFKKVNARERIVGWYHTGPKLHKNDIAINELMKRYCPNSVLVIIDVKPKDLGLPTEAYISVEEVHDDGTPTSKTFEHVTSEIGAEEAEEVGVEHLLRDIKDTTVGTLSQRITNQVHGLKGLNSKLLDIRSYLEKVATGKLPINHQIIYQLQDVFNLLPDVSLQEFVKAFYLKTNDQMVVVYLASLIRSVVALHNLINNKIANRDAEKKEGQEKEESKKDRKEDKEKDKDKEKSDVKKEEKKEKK
UniProt P45974, sequence (P45974 whole entry): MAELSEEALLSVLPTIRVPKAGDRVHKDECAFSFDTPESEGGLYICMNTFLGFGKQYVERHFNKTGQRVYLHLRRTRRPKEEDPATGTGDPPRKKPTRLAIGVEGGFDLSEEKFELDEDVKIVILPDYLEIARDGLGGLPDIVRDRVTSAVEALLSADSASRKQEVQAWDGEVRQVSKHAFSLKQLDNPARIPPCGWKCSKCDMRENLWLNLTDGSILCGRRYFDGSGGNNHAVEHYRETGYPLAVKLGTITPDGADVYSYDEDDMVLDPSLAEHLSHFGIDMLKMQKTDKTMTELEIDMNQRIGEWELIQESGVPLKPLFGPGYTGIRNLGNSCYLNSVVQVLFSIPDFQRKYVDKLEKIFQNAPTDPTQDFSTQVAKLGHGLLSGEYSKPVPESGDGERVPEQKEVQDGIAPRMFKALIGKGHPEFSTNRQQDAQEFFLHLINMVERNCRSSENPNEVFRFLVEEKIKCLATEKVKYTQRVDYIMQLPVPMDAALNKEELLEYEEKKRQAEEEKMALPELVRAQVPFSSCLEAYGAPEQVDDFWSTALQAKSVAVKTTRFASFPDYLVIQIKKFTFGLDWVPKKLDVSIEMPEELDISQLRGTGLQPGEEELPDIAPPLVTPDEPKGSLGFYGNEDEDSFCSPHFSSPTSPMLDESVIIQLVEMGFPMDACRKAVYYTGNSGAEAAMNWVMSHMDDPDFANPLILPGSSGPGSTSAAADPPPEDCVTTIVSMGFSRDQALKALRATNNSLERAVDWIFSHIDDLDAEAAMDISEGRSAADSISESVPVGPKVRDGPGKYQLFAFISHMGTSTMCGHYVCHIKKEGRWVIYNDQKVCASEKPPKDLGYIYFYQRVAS
UniProt P15374, sequence (P15374 whole entry): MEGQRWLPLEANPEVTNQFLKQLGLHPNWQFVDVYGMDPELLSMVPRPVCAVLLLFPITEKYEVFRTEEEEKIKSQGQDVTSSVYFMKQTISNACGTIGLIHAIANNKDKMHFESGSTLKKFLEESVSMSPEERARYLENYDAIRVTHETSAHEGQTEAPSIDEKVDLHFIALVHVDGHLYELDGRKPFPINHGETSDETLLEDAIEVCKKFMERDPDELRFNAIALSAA
UniProt Q9UPT9, sequence (Q9UPT9 whole entry): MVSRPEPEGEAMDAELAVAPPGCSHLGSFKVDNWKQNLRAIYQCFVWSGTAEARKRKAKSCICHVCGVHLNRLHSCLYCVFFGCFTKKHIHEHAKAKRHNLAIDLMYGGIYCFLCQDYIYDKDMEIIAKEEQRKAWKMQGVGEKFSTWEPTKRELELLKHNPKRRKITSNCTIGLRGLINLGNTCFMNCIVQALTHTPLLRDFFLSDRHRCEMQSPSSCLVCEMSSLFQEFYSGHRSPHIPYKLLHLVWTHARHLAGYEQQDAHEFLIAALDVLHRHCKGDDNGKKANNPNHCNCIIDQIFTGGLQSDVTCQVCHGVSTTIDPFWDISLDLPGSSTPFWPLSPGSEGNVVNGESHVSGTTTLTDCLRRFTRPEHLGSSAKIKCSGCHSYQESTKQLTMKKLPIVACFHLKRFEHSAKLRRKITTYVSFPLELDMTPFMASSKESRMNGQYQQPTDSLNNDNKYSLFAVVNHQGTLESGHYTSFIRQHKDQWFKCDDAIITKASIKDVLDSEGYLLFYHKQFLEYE
UniProt Q9P2H5, sequence (Q9P2H5 whole entry): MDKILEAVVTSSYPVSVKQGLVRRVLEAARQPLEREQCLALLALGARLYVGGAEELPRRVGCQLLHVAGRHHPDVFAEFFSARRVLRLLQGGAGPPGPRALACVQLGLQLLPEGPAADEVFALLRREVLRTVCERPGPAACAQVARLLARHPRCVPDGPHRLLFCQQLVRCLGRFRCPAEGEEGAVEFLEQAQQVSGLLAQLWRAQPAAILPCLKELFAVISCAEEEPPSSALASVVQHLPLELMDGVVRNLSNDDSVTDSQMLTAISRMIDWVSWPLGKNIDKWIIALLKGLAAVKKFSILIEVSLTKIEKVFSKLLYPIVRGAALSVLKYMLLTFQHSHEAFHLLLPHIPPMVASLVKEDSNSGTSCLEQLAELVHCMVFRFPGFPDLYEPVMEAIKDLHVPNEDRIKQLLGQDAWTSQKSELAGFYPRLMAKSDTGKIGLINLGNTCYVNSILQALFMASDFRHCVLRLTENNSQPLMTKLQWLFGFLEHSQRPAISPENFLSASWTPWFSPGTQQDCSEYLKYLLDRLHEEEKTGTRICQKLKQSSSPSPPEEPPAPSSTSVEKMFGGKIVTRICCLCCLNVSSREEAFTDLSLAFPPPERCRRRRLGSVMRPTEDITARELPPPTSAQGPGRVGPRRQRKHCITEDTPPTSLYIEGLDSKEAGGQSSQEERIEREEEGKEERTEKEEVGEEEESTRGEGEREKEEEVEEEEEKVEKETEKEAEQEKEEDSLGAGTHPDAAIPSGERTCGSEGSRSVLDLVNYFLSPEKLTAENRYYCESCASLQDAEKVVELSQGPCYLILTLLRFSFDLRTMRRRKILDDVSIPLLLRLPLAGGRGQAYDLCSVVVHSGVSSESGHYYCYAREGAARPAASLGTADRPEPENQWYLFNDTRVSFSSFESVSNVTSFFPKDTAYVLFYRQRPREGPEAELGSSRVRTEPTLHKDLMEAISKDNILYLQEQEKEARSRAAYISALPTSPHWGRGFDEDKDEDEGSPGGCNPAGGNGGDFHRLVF
UniProt Q4G0A6, sequence (Q4G0A6 whole entry): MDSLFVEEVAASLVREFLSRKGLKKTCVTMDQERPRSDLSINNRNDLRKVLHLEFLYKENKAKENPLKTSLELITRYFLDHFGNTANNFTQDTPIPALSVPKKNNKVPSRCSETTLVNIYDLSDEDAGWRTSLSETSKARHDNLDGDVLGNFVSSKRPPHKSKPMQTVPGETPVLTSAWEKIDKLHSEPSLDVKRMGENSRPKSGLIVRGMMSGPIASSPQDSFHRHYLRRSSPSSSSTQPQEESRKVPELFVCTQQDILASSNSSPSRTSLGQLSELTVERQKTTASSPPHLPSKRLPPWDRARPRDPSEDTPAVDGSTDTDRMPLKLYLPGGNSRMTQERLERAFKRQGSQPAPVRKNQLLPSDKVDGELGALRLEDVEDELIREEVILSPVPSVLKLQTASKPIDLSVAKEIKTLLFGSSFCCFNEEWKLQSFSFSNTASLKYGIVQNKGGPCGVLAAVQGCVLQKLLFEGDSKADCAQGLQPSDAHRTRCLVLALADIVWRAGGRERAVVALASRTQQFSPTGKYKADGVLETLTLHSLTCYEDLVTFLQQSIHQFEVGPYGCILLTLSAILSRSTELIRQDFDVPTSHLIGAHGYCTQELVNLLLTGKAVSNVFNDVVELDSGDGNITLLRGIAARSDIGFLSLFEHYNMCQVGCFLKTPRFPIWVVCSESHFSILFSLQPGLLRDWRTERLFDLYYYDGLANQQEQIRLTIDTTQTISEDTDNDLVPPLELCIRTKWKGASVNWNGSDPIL

log2 ratio of Biotin-Ahx-Ub-VS probe labelling, active:
USP54 (UniProt Q70EL1) -2.86

log2 ratio of Biotin-Ahx-Ub-VS probe labelling, inactive:
UniProt Q70EL2 -0.17
USP22 (UniProt Q9UPT9) 0.0954
EIF3F (UniProt O00303) -0.14
COPS5 (UniProt Q92905) -0.236
UniProt O00487 -0.186
USP34 (UniProt Q70CQ2) -0.106
USP8 (UniProt P40818) -0.108
USP24 (UniProt Q9UPU5) 0.0304
UniProt Q5T2D3 -0.199
MINDY4 (UniProt Q4G0A6) 0.225
UCHL3 (UniProt P15374) -0.285
UniProt Q9UGI0 -0.354
PSMD7 (UniProt P51665) 0.132
UniProt Q9P2H5 -0.267
USP19 (UniProt O94966) -0.209
USP5 (UniProt P45974) 0.274
USP10 (UniProt Q14694) -0.177
FAM105A (UniProt Q9NUU6) -0.133
UCHL5 (UniProt Q9Y5K5) -0.115

same assay, conditions: compound concentration: 200uM; treatment time: 3 h

log2 ratio of Biotin-Ahx-Ub-VS probe labelling, inactive:
USP22 (UniProt Q9UPT9) -0.231
EIF3F (UniProt O00303) -0.0452
COPS5 (UniProt Q92905) -0.578
UniProt O00487 -0.459
USP34 (UniProt Q70CQ2) -0.024
USP8 (UniProt P40818) -0.0766
USP24 (UniProt Q9UPU5) -0.88
UniProt Q5T2D3 0.0147
MINDY4 (UniProt Q4G0A6) 0.167
UCHL3 (UniProt P15374) -0.275
UniProt Q9UGI0 -0.0472
PSMD7 (UniProt P51665) -0.458
UniProt Q9P2H5 -0.143
USP19 (UniProt O94966) -0.661
USP5 (UniProt P45974) 0.357
USP10 (UniProt Q14694) 0.037
FAM105A (UniProt Q9NUU6) 0.096
UCHL5 (UniProt Q9Y5K5) -0.295

log2 ratio of Biotin-Ahx-Ub-VS probe labelling, active:
UniProt Q70EL2 -1.02
USP54 (UniProt Q70EL1) -2.26

— the supplement of paper PMC11732987, “Enantioselective OTUD7B fragment discovery through chemoproteomics screening and high-throughput optimisation” (Communications Chemistry, 2025)
